Assay outcomes (PubChem)
HT1080 IDH1KD tx: kills HT-1080 cells with IDH1 knockdown | HT-1080 IDH1 knockdown viability, ATP luminescence, 48 h | Potency, µM (highest dose often 46.1 µM), for the others: at the top dose activity, negative = toxicity, actives largely listed as cytotoxic | 2% of 360,000 active;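 further: 0% = DMSO wells and -100% = cell-free medium wells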
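CellTiter-Glo luminescence after 48 h compound exposure at 37 degrees C of IDH1-knockdown HT-1080 cells in 5% FBS RPMI. %Activity scaled between DMSO wells and cell-free media wells, with curves fitted and assigned curve classes.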
HepG2 viability: counter-screen for TGF-b inhibitors: cytotoxicity in HepG2 cells | HepG2 CAGA-GFP viability, ATP luminescence, 18 h | Potency, µM (top dose mostly 46.1 µM), for inactives: at the highest dose activity change, negative = cytotoxicity, usual class: cytotoxic | 0.76% of 410,000 active | AID 588856
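CellTiter-Glo luminescence gave cytotoxicity after 18 hours at 37 degrees C. The cells were HepG2 CAGA-GFP in 1% FBS DMEM, stimulated with 500 pg/mL TGF-beta after compound addition. %Activity was normalised to no-cell wells (complete cell-killing) and DMSO (no toxicity), and curves were fitted and classified.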
DT40 TDP1 CPT: DT40-hTDP1 cell growth loss with CPT; 12% of 420,000 active; chicken DT40 Tdp1-/-;hTDP1 cells + 20 nM CPT, ATP luminescence, 48 h; Potency, µM (top dose mostly 46.2 µM), inactives show top-dose activity change, negative = growth inhibition, actives largely listed as inhibitors; further: on the % scale 0 is the no-effect control and ±100 the full control effect; nearly all actives have a fitted effect of over 55% in size
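Cell growth measured by CellTiter-Glo luminescence after a minimum 48 h, 37 C compound exposure with 20 nM CPT in Tdp1-knockout DT40 cells stably expressing hTDP1, seeded 400/well; qHTS titration format.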
TDP1 cell noCPT: qHTS for Inhibitors of human tyrosyl-DNA phosphodiesterase 1 (TDP1): qHTS in cells in absence of CPT; DT40 Tdp1-/- hTDP1 cells, no CPT, ATP luminescence, 48 h; Potency, µM (series often up to 46.2 µM), inactives show top-dose activity change, negative = growth inhibition, actives largely listed as inhibitors; 15% of 420,000 active; AID 686978, 2013; further: on the % scale 0 is the no-effect control and ±100 the full control effect; nearly all actives have a fitted effect of over 55% in size
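A cellular qHTS used chicken DT40 cells lacking endogenous Tdp1 but carrying stably transfected human TDP1. Compounds were applied without camptothecin, and cell growth kinetics were judged by ATP-dependent luminescence after ≥48 hr.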
TGFb SMAD3 inh: inhibitors of TGF-b signaling; AID 588855; Potency, µM (doses to about 46.1 µM), inactives show at the top dose activity, negative = inhibition, most hits filed as inhibitors; 1.2% of 410,000 active; HepG2 CAGA-GFP TGF-b/SMAD3 reporter, GFP fluorescence, 18 h; TGF-beta stimulated, 500 pg/mL final; further: on the % scale 0 is the no-effect control and ±100 the full control effect; nearly all actives have a fitted effect of over 65% in size
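Per well, imaged GFP fluorescence of HEPG2 CAGA-GFP cells gives the signal; cells get compound, then TGF-beta (500 pg/mL final), 18 h at 37 degrees C; %Activity versus -TGF-beta and +DMSO controls.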
HT1080NT lethal: kills 2HG-producing HT-1080-NT fibrosarcoma cells | AID 686970 | 1.6% of 360,000 active | HT-1080-NT fibrosarcoma viability, CellTiter-Glo ATP luminescence, 48 h | Potency, µM (doses to about 46.1 µM), inactives show at the top dose activity, negative = less viability, actives largely listed as cytotoxic;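 further: NT is the 2HG producing partner of a matched IDH1 knockdown line; 0% = DMSO-treated cells and -100% = media-only wells without cells; nearly all actives have a fitted effect of over 55% in size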
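HT-1080-NT fibrosarcoma cells (2HG-overproducing), 750 cells/well in RPMI with 5% FBS, dosed after 2 h and incubated 48 h at 37C. CellTiter-Glo luminescence normalized to DMSO and no-cell wells; concentration-response curves fitted and classed.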
* marks the source's active call; other numbers are inactive results. In the library only some 17% were active in any assay of this set; here they are far more common. The call rests on the fitted dose curve; in most records, active means well fitted curve in the direction sought with a large enough effect; inconclusive means small, poorly fitted or top-dose-only effect, or another doubt; inactive means no such curve, though single readings can be large; an effect the other way counts as inactive or inconclusive. Potency means the concentration at half of the fitted maximal effect.

For Cc1ccc(NC(=O)CCc2c(C)nc3c(-c4ccc(F)cc4)c(C)nn3c2C)cc1F the results were HepG2 viability 5%, DT40 TDP1 CPT -20%, TDP1 cell noCPT inconclusive and TGFb SMAD3 inh -4%.
`Clc1ccccc1CNc1nc2ccccc2c2nc(-c3ccccc3)nn12` gave HepG2 viability -27%, DT40 TDP1 CPT -10%, TDP1 cell noCPT -8% and TGFb SMAD3 inh inconclusive.
For CC(C)(C)C(=O)OCOC(=O)C1N2C(=O)CC2S(=O)(=O)C1(C)C (stereo unspecified) the results were DT40 TDP1 CPT 5% and TDP1 cell noCPT -2%.
O=Cc1c(Cl)nc2ccccn2c1=O was read as HT1080 IDH1KD tx inconclusive, HepG2 viability 0.56µM*, DT40 TDP1 CPT 18µM*, TDP1 cell noCPT 16µM*, TGFb SMAD3 inh inconclusive and HT1080NT lethal inconclusive.
For CC(C)Oc1cc(F)ccc1-c1cc(C(=O)NCC2CCCCC2)[nH]n1 the results were HT1080 IDH1KD tx 14%, HepG2 viability -5%, DT40 TDP1 CPT -22%, TDP1 cell noCPT inconclusive, TGFb SMAD3 inh 9% and HT1080NT lethal inconclusive.
For Cc1c(Cc2ccccc2)sc(NC(=O)/C=C/c2cccc3ccccc23)c1C(N)=O the results were HT1080 IDH1KD tx 33µM*, HepG2 viability -2%, DT40 TDP1 CPT 3.7µM*, TDP1 cell noCPT 3.3µM*, TGFb SMAD3 inh -20% and HT1080NT lethal 13µM*.
For O=C(NCC1CCCO1)C(c1cccs1)N(Cc1ccccc1)C(=O)c1ccc(-c2ccccc2)[nH]1 (stereo unspecified) the results were HT1080 IDH1KD tx -15%, HepG2 viability -10%, DT40 TDP1 CPT inconclusive, TDP1 cell noCPT 21µM*, TGFb SMAD3 inh inconclusive and HT1080NT lethal -21%.
CCOc1ccc(Nc2cc(C)nc(-n3nc(C)cc3C)n2)cc1 was read as HT1080 IDH1KD tx 0.41µM*, HepG2 viability -21%, DT40 TDP1 CPT 0.46µM*, TDP1 cell noCPT 0.58µM*, TGFb SMAD3 inh inconclusive and HT1080NT lethal inconclusive.
`C=COc1ccc(N2C(=O)c3ccccc3OC2C)cc1` (stereo unspecified) gave HT1080 IDH1KD tx 22%, HepG2 viability -3%, DT40 TDP1 CPT inconclusive, TDP1 cell noCPT 21µM*, TGFb SMAD3 inh 2% and HT1080NT lethal 9%.
O=S1(=O)C=C[C@@H](CO)N1Cc1ccc(Br)cc1 was read as HT1080 IDH1KD tx 3%, HepG2 viability 0%, DT40 TDP1 CPT -13%, TDP1 cell noCPT -12%, TGFb SMAD3 inh -4% and HT1080NT lethal 0%.
`CC[C@]12CCCN3CCc4c(n(c5ccccc45)C(=O)C1)[C@H]32` gave DT40 TDP1 CPT 11µM* and TDP1 cell noCPT 9.4µM*.
`COc1ccc(Cc2c(-c3ccc(C)cc3)nc3cc(C)c(Br)c(C)n23)c(C)c1` gave HT1080 IDH1KD tx -18%, HepG2 viability -17%, DT40 TDP1 CPT 2.3µM*, TDP1 cell noCPT inconclusive, TGFb SMAD3 inh -5% and HT1080NT lethal -11%.
For COc1ccc(CCNC(=O)CCn2c(=O)c3ccccc3n(Cc3ccccc3C)c2=O)cc1OC the results were HepG2 viability 1%, DT40 TDP1 CPT 15µM*, TDP1 cell noCPT 18µM* and TGFb SMAD3 inh 0%.
O=C(CN1CCN(c2ccc(O)cc2)CC1)Nc1cc(S(=O)(=O)N2CCCCC2)ccc1Cl was read as HT1080 IDH1KD tx -17%, HepG2 viability 10%, DT40 TDP1 CPT 10µM*, TDP1 cell noCPT 10µM*, TGFb SMAD3 inh -19% and HT1080NT lethal inconclusive.
For CCOc1ccccc1C(=O)Nc1cccc(-c2ccc(N3CCOCC3)nn2)c1 the results were HT1080 IDH1KD tx 0%, HepG2 viability -26%, DT40 TDP1 CPT inconclusive, TDP1 cell noCPT 16µM*, TGFb SMAD3 inh 2% and HT1080NT lethal -5%.
`CCOC(=O)C1CCN(CC(=O)Nc2cc(S(=O)(=O)N3CCCCC3)ccc2Cl)CC1` gave HT1080 IDH1KD tx -12%, HepG2 viability 2%, DT40 TDP1 CPT 21µM*, TDP1 cell noCPT 21µM*, TGFb SMAD3 inh -2% and HT1080NT lethal -13%.
For Cc1ccc(NC(=O)C2=NNC(=O)CC2)cc1S(=O)(=O)Nc1ccc(SC(F)F)cc1 the results were HT1080 IDH1KD tx 0%, HepG2 viability 0%, DT40 TDP1 CPT inconclusive, TDP1 cell noCPT inconclusive, TGFb SMAD3 inh -8% and HT1080NT lethal -5%.
`COc1ccccc1NC(=O)C1CCCN(S(=O)(=O)c2ccccc2)C1` (stereo unspecified) gave HT1080 IDH1KD tx -6%, HepG2 viability -26%, DT40 TDP1 CPT inconclusive, TDP1 cell noCPT inconclusive, TGFb SMAD3 inh -1% and HT1080NT lethal 1%.
Screening O=c1c(-c2ccc(Cl)cc2)nc2cnc(N3CCNCC3)nc2n1-c1ccccc1 returned DT40 TDP1 CPT 4.1µM* and TDP1 cell noCPT 4.6µM*.
Screening CN(C(=S)Nc1ccc(SC(F)F)cc1)C(c1ccccc1)c1ccccc1 returned HT1080 IDH1KD tx inconclusive, HepG2 viability -40%, DT40 TDP1 CPT inconclusive, TDP1 cell noCPT inconclusive, TGFb SMAD3 inh inconclusive and HT1080NT lethal inconclusive.
Cc1ccc(NC(=O)CN(C)S(=O)(=O)c2cccc3nsnc23)cc1C was read as HT1080 IDH1KD tx 3%, HepG2 viability 4%, DT40 TDP1 CPT -27%, TDP1 cell noCPT -27%, TGFb SMAD3 inh -31% and HT1080NT lethal 0%.
For CC(=O)n1cc([C@H]2C=C(C(=O)NCc3ccccc3)O[C@@H](OCc3ccc(CO)cc3)C2)c2ccccc21 the results were HT1080 IDH1KD tx -19%, HepG2 viability -6%, DT40 TDP1 CPT 5.8µM*, TDP1 cell noCPT 3.3µM*, TGFb SMAD3 inh inconclusive and HT1080NT lethal -27%.
For Cc1c(C(=O)NCc2ccc3c(c2)OCO3)sc(=O)n1Cc1ccc(-c2ccccc2)cc1 the results were HT1080 IDH1KD tx 1%, HepG2 viability -13%, DT40 TDP1 CPT inconclusive, TDP1 cell noCPT -23%, TGFb SMAD3 inh -5% and HT1080NT lethal 2%.
